Among the data in ChEMBL document CHEMBL1961873, “Compounds: GSK PKIS; Assays: Nanosyn kinase panel” (2012) are inhibition values, retold here.

The target of test [1] is Sphingosine kinase 1 (Homo sapiens) (UniProt Q9NYA1). To be noted: at 1 µM.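 Also: mean SPHK1 inhibition value reported from the GSK PKIS kinase panel screen.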
Test [2] addresses T1, Sphingosine kinase 2 (Homo sapiens) (UniProt Q9NRA0).
T1 sequence (whole entry): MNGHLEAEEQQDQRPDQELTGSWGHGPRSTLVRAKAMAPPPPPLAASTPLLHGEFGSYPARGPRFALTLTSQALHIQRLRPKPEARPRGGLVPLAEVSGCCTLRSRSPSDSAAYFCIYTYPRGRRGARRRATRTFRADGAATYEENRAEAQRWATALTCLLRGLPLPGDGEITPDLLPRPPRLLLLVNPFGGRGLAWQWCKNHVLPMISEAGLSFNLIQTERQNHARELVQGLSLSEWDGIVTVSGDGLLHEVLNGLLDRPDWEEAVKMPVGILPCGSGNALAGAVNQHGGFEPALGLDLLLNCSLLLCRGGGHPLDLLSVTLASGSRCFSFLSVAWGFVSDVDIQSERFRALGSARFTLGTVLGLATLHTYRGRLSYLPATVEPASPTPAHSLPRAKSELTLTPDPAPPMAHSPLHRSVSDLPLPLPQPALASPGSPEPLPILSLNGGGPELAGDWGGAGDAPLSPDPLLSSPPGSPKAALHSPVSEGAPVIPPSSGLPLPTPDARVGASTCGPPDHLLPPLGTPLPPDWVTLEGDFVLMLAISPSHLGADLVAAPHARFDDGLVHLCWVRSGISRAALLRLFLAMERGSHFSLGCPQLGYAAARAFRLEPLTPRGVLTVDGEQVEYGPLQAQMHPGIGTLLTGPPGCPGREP
To be noted: at 0.1 µM.

The target in test [3] is T1, Sphingosine kinase 2 (Homo sapiens). To be noted: at 1 µM.
The target of test [4] is Casein kinase II subunit alpha (Homo sapiens) (UniProt P68400). To be noted: at 0.1 µM.
Sequence of Casein kinase II subunit alpha (Homo sapiens) (P68400 whole entry, looked up): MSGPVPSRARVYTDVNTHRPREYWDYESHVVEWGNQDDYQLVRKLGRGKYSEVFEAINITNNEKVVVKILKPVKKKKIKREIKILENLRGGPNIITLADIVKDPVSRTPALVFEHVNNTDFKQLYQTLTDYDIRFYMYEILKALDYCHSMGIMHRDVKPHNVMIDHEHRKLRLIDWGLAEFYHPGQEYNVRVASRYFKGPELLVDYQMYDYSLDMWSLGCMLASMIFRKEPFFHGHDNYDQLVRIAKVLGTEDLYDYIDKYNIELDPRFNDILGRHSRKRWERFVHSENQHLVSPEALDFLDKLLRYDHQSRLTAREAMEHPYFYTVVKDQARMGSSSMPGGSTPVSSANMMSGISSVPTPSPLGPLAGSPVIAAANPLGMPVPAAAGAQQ
Test [5] shares this target. To be noted: at 1 µM.
Test [6] deals with T2, Inhibitor of nuclear factor kappa-B kinase subunit alpha (Homo sapiens) (UniProt O15111).
T2 sequence (whole entry): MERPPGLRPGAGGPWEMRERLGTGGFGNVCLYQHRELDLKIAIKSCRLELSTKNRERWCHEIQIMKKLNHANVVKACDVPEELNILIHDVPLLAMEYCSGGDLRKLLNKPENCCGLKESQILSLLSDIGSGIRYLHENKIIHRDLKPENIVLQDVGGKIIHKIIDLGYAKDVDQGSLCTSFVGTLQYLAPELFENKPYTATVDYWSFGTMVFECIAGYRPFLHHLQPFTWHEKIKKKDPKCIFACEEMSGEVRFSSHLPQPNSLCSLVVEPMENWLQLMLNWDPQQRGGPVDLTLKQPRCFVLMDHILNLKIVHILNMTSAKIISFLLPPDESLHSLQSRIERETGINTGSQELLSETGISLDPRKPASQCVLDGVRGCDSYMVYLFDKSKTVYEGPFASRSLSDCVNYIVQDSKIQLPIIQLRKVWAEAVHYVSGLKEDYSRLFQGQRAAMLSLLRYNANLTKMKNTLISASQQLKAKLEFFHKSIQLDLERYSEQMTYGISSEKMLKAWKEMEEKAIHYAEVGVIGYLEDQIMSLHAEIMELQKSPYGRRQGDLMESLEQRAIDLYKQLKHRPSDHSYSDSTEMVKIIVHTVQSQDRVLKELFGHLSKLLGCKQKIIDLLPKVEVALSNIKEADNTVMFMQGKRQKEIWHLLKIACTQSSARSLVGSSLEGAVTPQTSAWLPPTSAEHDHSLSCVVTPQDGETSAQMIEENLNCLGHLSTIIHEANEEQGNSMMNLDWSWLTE
To be noted: at 0.1 µM.

The target in test [7] is T2, Inhibitor of nuclear factor kappa-B kinase subunit alpha (Homo sapiens). To be noted: at 1 µM.
Test [8] has as its target T3, Inhibitor of nuclear factor kappa-B kinase subunit beta (Homo sapiens) (UniProt O14920).
T3 sequence (whole entry): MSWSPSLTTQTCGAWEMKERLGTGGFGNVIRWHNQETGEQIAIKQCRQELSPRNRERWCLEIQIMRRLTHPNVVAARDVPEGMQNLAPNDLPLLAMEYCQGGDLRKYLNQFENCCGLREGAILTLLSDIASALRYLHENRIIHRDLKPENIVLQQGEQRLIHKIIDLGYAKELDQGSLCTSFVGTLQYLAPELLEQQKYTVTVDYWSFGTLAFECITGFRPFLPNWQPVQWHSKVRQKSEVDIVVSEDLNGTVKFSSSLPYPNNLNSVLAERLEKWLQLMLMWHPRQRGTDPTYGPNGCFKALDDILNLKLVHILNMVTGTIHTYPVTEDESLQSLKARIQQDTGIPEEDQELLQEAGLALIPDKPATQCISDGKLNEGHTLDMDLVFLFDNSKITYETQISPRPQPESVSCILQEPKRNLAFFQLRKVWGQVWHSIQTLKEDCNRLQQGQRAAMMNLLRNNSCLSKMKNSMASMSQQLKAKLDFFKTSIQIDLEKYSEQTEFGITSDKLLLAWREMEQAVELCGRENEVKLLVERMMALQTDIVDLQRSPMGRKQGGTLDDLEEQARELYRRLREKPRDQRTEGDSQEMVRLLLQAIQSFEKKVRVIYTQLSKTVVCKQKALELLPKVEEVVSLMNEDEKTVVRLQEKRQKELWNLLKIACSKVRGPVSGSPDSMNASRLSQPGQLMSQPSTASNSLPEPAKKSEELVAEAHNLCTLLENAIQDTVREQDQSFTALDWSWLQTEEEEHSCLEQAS
To be noted: at 0.1 µM.

The target of test [9] is T3, Inhibitor of nuclear factor kappa-B kinase subunit beta (Homo sapiens). To be noted: at 1 µM.
For test [10], the target named is T4, Inhibitor of nuclear factor kappa-B kinase subunit epsilon (Homo sapiens) (UniProt Q14164).
T4 sequence (whole entry): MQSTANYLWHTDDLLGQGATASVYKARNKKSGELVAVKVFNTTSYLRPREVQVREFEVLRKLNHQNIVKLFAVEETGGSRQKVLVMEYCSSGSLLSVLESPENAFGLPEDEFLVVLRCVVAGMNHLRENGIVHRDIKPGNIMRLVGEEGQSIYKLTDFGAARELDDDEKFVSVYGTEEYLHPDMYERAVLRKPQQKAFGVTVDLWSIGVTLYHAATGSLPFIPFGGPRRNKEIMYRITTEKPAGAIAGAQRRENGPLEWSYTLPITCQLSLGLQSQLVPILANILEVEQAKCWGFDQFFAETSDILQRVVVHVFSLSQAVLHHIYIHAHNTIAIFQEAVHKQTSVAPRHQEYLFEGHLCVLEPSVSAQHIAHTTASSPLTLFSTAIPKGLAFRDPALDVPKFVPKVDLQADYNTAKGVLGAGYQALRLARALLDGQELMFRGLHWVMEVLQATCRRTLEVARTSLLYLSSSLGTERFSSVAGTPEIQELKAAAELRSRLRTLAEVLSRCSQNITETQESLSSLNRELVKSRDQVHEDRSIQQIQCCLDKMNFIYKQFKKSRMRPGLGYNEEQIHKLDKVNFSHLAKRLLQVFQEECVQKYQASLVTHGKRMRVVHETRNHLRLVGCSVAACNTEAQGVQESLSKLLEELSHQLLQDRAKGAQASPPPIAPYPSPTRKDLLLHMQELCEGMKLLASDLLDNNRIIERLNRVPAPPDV
To be noted: at 0.1 µM.

For test [11], the target named is T4, Inhibitor of nuclear factor kappa-B kinase subunit epsilon (Homo sapiens). To be noted: at 1 µM.
Test [12] concerns the target T5, Serine/threonine-protein kinase Nek1 (Homo sapiens) (UniProt Q96PY6).
T5 sequence (whole entry): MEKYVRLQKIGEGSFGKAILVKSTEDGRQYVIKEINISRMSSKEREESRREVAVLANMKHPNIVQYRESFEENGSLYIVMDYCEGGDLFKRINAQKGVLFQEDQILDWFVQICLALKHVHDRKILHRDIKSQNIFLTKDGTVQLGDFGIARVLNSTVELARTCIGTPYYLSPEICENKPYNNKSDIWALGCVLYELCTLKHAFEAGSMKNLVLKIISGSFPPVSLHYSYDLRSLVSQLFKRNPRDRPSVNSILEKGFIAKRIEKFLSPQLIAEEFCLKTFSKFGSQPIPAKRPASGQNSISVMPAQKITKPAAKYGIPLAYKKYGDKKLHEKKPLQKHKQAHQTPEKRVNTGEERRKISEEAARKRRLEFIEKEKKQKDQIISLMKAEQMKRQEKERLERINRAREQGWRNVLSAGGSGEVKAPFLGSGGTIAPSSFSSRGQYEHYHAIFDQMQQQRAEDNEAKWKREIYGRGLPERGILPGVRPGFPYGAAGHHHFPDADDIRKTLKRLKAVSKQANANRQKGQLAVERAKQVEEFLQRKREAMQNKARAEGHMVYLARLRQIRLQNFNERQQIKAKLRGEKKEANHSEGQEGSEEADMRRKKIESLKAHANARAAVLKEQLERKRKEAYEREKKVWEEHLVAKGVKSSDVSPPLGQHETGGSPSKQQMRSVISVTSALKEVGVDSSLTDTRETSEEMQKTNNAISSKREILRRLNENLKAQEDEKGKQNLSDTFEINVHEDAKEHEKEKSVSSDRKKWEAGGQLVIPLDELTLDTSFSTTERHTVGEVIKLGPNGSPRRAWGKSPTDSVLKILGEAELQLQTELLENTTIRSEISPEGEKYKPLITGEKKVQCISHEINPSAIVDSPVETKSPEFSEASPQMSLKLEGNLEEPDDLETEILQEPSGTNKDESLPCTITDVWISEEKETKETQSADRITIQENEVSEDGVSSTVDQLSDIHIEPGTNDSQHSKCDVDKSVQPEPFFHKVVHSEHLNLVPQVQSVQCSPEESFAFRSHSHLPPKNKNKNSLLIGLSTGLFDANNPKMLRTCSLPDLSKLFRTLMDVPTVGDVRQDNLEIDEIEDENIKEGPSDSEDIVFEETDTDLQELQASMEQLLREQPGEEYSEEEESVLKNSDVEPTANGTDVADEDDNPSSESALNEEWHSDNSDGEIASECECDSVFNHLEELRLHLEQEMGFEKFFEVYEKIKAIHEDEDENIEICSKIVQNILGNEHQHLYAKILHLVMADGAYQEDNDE
To be noted: at 0.1 µM.

Test [13] addresses T5, Serine/threonine-protein kinase Nek1 (Homo sapiens). To be noted: at 1 µM.
The target in test [14] is T6, Serine/threonine-protein kinase Nek2 (Homo sapiens) (UniProt P51955).
T6 sequence (whole entry): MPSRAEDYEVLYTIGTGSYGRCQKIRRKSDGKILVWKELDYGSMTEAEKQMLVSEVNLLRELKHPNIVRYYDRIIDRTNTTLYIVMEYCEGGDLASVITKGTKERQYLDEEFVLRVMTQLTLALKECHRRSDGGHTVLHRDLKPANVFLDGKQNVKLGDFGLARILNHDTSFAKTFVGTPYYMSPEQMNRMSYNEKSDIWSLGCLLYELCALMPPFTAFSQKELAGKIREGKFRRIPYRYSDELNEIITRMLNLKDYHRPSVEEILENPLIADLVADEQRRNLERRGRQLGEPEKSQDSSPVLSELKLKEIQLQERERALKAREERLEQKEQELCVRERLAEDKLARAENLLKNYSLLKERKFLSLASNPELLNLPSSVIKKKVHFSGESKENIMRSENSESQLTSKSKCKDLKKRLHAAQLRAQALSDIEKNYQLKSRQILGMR
To be noted: at 0.1 µM.

In test [15] the target is T6, Serine/threonine-protein kinase Nek2 (Homo sapiens). To be noted: at 1 µM.
In test [16] the target is Serine/threonine-protein kinase Nek6 (Homo sapiens) (UniProt Q9HC98). To be noted: at 0.1 µM.
Sequence of Serine/threonine-protein kinase Nek6 (Homo sapiens) (Q9HC98 whole entry): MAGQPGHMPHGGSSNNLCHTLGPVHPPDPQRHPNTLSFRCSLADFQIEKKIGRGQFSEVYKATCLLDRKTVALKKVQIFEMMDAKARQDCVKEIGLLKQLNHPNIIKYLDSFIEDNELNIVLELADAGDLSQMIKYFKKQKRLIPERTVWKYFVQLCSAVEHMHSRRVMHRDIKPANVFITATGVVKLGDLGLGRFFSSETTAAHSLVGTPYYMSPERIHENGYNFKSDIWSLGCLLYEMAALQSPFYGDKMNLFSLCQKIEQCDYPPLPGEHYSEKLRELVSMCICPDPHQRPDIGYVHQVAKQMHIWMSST
The target is the same in test [17]. To be noted: at 1 µM.
For test [18], the target named is Serine/threonine-protein kinase Nek7 (Homo sapiens) (UniProt Q8TDX7). To be noted: at 0.1 µM.
Sequence of Serine/threonine-protein kinase Nek7 (Homo sapiens) (Q8TDX7 whole entry, looked up): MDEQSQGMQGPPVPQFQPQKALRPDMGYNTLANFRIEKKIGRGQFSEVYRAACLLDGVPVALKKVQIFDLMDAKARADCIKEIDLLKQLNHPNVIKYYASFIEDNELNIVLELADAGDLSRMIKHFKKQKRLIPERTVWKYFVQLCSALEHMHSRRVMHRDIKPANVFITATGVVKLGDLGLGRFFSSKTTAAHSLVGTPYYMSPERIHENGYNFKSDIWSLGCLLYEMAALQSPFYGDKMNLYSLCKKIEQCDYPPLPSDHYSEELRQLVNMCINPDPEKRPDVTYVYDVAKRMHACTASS
The target is the same in test [19]. To be noted: at 1 µM.
Test [20] deals with T7, Serine/threonine-protein kinase Nek9 (Homo sapiens) (UniProt Q8TD19).
T7 sequence (whole entry): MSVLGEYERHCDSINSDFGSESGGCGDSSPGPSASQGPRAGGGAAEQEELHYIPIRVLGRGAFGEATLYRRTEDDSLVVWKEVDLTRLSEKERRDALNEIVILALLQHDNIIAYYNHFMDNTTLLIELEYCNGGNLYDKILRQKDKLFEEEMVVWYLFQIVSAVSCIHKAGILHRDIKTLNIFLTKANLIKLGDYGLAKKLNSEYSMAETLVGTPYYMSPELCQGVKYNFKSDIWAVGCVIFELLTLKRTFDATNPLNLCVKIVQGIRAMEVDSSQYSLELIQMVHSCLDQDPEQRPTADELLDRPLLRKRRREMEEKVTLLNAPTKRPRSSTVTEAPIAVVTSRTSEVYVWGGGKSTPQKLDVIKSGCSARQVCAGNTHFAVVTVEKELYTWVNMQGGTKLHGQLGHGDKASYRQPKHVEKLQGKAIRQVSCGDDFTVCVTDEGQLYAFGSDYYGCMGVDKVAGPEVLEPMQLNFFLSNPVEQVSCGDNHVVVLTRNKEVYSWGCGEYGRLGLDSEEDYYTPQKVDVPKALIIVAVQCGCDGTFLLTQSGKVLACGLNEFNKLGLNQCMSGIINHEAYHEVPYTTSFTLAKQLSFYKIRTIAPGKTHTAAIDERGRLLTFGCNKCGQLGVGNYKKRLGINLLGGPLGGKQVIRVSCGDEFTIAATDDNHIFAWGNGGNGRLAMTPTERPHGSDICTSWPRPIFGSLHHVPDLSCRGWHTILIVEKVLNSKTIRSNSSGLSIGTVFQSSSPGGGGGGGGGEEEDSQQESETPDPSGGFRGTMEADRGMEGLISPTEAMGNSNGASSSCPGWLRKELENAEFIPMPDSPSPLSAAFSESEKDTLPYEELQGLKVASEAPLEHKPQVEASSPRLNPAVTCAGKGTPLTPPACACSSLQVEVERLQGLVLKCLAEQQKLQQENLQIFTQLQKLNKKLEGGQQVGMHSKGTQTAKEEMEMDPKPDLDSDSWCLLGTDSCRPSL
To be noted: at 0.1 µM.

Sequence of Sphingosine kinase 1 (Homo sapiens) (Q9NYA1 whole entry): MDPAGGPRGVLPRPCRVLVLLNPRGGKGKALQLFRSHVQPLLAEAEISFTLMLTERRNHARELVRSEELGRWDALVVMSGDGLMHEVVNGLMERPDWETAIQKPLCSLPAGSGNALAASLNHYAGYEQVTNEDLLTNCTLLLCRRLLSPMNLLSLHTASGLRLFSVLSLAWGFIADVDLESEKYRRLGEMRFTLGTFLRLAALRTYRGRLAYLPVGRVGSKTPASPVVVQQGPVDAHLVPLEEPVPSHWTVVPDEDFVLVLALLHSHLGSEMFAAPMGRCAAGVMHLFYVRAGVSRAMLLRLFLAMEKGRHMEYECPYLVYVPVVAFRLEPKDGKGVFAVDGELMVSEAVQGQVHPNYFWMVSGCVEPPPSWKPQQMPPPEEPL

As to `Cc1nnc(-c2cccc(-c3ccc(C(=O)NCC4CC4)cc3)c2)o1`, the inhibition (in general, the drop in the measured response relative to a control, in per cent) in test [1] was -1.04%; in test [2], 0.67%; in [3] it was -1.45%; in test [4] it was 5.98%; in test [5], 8.99%; in test [6], -9.01%. Also, the inhibition in test [7] is -3.16%; in test [8] it was 6.42%; in test [9], 5.6%; in [10], 7.79%; in test [11], 8.77%; in test [12], 3.27%. Besides, the inhibition amounted to 4% in test [13]; 6.76% in test [14]; 5.41% in [15]; 2.74% in test [16]; 6.86% in test [17]; 4.29% in [18]. In addition, the values for the inhibition in test [19] and in test [20] were 4.11% and 4.46%, respectively.
